The subject of test [1] is Neuro-2a. Nature of the test: neurite formation score, plate-normalized to DMSO control mean 5.04 (score (0-8 scale)); higher = more or longer neurites. As to conditions: 1 µM. As for the experimental part: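 Neuro-2a mouse neuroblastoma cells in PLL-coated 96-well plates were pre-treated for 1 h in DMEM(+) with each kinase inhibitor at 1 µM, then switched to serum-free DMEM(-) with inhibitor to induce neurite outgrowth and fixed about 2-3 h later. Three blinded observers scored neurite formation from 0 (no neurites) to 8 (long neurites on almost all cells).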

For test [2], the system named is Neuro-2a. Described as above. The conditions noted are these: 0.1 µM. As for the experimental part: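 Neuro-2a mouse neuroblastoma cells in PLL-coated 96-well plates were pre-treated for 1 h in DMEM(+) with each kinase inhibitor at 0.1 µM, then switched to serum-free DMEM(-) with inhibitor to induce neurite outgrowth and fixed about 2-3 h later. Three blinded observers scored neurite formation from 0 (no neurites) to 8 (long neurites on almost all cells).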

This passage reports neurite formation score results from the supplement of paper PMC8047044.

SMILES strings stand for the structures.

As for `COc1cc(N2CCC(N)CC2)ccc1Nc1ncc(Cl)c(-c2c[nH]c3ccccc23)n1`, the results for the neurite formation score in test [1] and in test [2] were 4.63 and 4.92, respectively.
As for `CNC(=O)c1nn(C)c2c1C(C)(C)Cc1cnc(Nc3ccc(N4CCN(C)CC4)cc3)nc1-2`, the results for the neurite formation score in test [1] and in test [2] were 3.29 and 4.58, respectively.
Consider `FC(F)c1nc2ccccc2n1-c1nc(N2CCOCC2)nc(N2CCOCC2)n1`, for which the neurite formation score in test [1] was found to be 4.24; in test [2], 4.21.
On the same counts, the results for `Cc1ccc([N+](=O)[O-])cc1S(=O)(=O)N(C)/N=C/c1cnc2ccc(Br)cn12` are 4.54 and 3.08.
Taken in the same sequence, the figures for `C=CC(=O)Nc1cccc(Oc2nc(Nc3ccc(N4CCN(C)CC4)cc3)ncc2Cl)c1` were 5.96 and 4.25.
On to `CCCCCCCCCCCCCCCc1cccc(O)c1C(=O)O` [Anacardic acid], for which the values for the neurite formation score in test [1] and in test [2] were 4.02 and 4.92, respectively.
Taken in the same sequence, the figures for `N#Cc1c(Oc2ccc(F)c(NC(=O)Cc3cccc(C(F)(F)F)c3)c2)ccc2nc(NC(=O)C3CC3)sc12` were 1.9 and 4.54.
Taken in the same sequence, the figures for `CN1CCN(c2ccc3nc(-c4c(N)c5c(F)cccc5[nH]c4=O)[nH]c3c2)CC1` [Dovitinib (TKI-258, CHIR-258)] were 4.88 and 4.08.
Taken in the same sequence, the figures for `O=c1cc(-c2cccc3c2Sc2ccccc2S3)oc(N2CCOCC2)c1` were 3.69 and 1.92.
As for `CN(c1ccccc1CNc1nc(Nc2ccc3c(c2)CC(=O)N3)ncc1C(F)(F)F)S(C)(=O)=O`, the neurite formation score in test [1] was found to be 4.29; in test [2], 3.58.
On the same counts, the results for `Cc1c(Cn2c(C)nc3c(C(=O)O)cc(N4CCOCC4)cc32)cccc1C(F)(F)F` are 4.88 and 4.08.
On the same counts, the results for `O=[N+]([O-])c1ccc(Nc2nc(N3CCOCC3)nc(N3CCOCC3)n2)cc1` are 4.21 and 5.08.
On the same counts, the results for `O=C(NCCO)c1cccc(-c2cc(Nc3ccc(OC(F)(F)F)cc3)ncn2)c1` are 5.63 and 4.92.
As to `Cc1c(F)cc(C(=O)NC2CC2)cc1-c1ccc(C(=O)NCC(C)(C)C)cn1` [Losmapimod], the results for the neurite formation score in test [1] and in test [2] were 5.21 and 4.75, respectively.
Taken in the same sequence, the figures for `CN1CCN(c2cccc(Nc3nc4c(-c5ccc(S(C)(=O)=O)cc5)cccn4n3)c2)CC1` were 4.69 and 4.25.
Taken in the same sequence, the figures for `C=CCc1ccc(O)c(-c2ccc(O)c(CC=C)c2)c1` [Honokiol] were 4.47 and 2.76.
On to `Cn1cnc(-c2cc3nccc(Oc4ccc(NC(=S)NC(=O)Cc5ccccc5)cc4F)c3s2)c1`, for which the results for the neurite formation score in test [1] and in test [2] were 3.69 and 4.92, respectively.
In the case of `O=C1C(c2c(O)[nH]c3ccccc23)=Nc2ccccc21` [Indirubin], the neurite formation score in test [1] was 4.88; in test [2] it was 4.42.
For the molecule `Clc1ccc(Nc2nnc(Cc3ccncc3)c3ccccc23)cc1` [Vatalanib], the neurite formation score is 4.69 in test [1] and 4.92 in test [2].
On the same counts, the results for `COc1c(C)c(C(=O)c2ccc(N)c(C(=O)O)c2)n2ccccc12` are 4.96 and 5.25.
In the case of `OCCn1cc(-c2ccc3c(c2)CC/C3=N\O)c(-c2ccncc2)n1`, the neurite formation score is 3.69 in test [1] and 4.58 in test [2].
Consider `C1=N/C2=N/c3ccc(OCCN4CCCC4)c(c3)COC/C=C/COCc3cccc(c3)C(=C1)N2` [Pacritinib], for which the neurite formation score is 2.29 in test [1] and 4.92 in test [2].
On the same counts, the results for `COc1cc2c(N3CCN(C(=O)Nc4ccc(OC(C)C)cc4)CC3)ncnc2cc1OCCCN1CCCCC1` [Tandutinib (MLN518)] are 5.29 and 4.58.
Taken in the same sequence, the figures for `Cc1nc(N)sc1-c1ccnc(Nc2ccc(N3CCOCC3)cc2)n1` were 4.69 and 4.58.
On to `Cc1cc(Nc2ncc(Cl)c(Nc3ccccc3S(=O)(=O)C(C)C)n2)c(OC(C)C)cc1C1CCNCC1`, for which the neurite formation score amounted to 4.24 in test [1] and 5.21 in test [2].
As for `Cc1ccc(C(=O)Nc2ccc(CN3CCN(C)CC3)c(C(F)(F)F)c2)cc1C#Cc1cnc2[nH]ncc2c1`, the neurite formation score in test [1] was found to be 0.626; in test [2], 2.58.
Taken in the same sequence, the figures for `COc1cc2ncnc(Oc3cccc(NC(=O)Nc4cc(C(C)(C)C(F)(F)F)on4)c3)c2cc1OC` were 5.24 and 4.71.
For `O=C(Nc1cccnc1)c1cc(-c2ccnc(F)c2)ccc1OCc1ccccc1`, the neurite formation score in test [1] is 3.88; in test [2], 5.08.
As to `COCCOc1ccc2c(c1)ncn2-c1ccc2cccc(N3CCC(N)CC3)c2n1`, the neurite formation score came to 4.88 in test [1] and 5.08 in test [2].
Taken in the same sequence, the figures for `Cc1ccc(NC(=O)c2ccc(CN3CCN(C)CC3)cc2)cc1Nc1nc(-c2cccnc2)cs1` [Masitinib (AB1010)] were 4.24 and 4.38.
With `CC1=CC(=O)C(C(C)C)=C/C1=N/OC(=O)c1ccccc1C` [Poloxin], the neurite formation score in test [1] is 4.02; in test [2], 5.25.
Taken in the same sequence, the figures for `NC(=O)c1ccc(N(C(N)=O)c2c(F)cccc2F)nc1-c1ccc(F)cc1F` were 4.63 and 4.58.
Taken in the same sequence, the figures for `Cn1cc(-c2ccc3nnc(C(F)(F)c4ccc5ncccc5c4)n3n2)cn1` were 4.02 and 4.25.
Take `CCn1c(=O)c(-c2ccc(-c3cncs3)cc2Cl)cc2cnc(Nc3ccc(N4CCN(C)CC4)cc3)nc21`: the neurite formation score was found to be 4.96 in test [1] and 4.25 in test [2].
On to `Nc1nc(Nc2ccc(S(N)(=O)=O)cc2)nn1C(=O)c1c(F)cccc1F`, for which the neurite formation score worked out at 5.02 in test [1] and 5.58 in test [2].
For the molecule `FC(F)(F)c1ccc(/C=C/c2nc(COc3ccc(CCCCn4ccnn4)cc3)co2)cc1` [Mubritinib (TAK 165)], the figures for the neurite formation score in test [1] and in test [2] were 4.47 and 4.76, respectively.
On the same counts, the results for `NC(=O)c1ccc2nc(-c3ccc(Oc4ccc(Cl)cc4)cc3)[nH]c2c1` are 4.63 and 5.25.
